In the supplement of paper PMC10127200:
Structures can show the parent of a compound that is named as a salt.

System: 786-O
Assay: Euclidean distance of Cell Painting phenotypic profile (signed KS, 77 features) to DMSO centroid (dimensionless distance); higher = stronger phenotypic change vs DMSO (phenoactivity)
Conditions: 48 h; 5 or 10 uM (library dependent)
Procedure, shortened: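 At 10 or 5 uM, as set by the library, and 0.1% DMSO final, compounds were applied for 48 h to five cancer lines and one healthy fibroblast line. Stained cells were imaged confocally at 20X in 9 fields per well, and Harmony extracted 77 features scored as signed Kolmogorov-Smirnov statistics against vehicle wells on the same plate. Profiles underwent plate-position correction, correlation weighting and replicate averaging at the top dose. Phenoactivity is the Euclidean distance from each such profile to the median vehicle profile.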

Compound | Euclidean distance
Cn1c(CCCCCCC(=O)NO)nc2cc(N(CCCl)CCCl)ccc21 [Tinostamustine(EDO-S101)] | 3.61
O=C1CC[C@@]2(O)[C@H]3Cc4ccc(O)c5c4[C@@]2(CCN3CC2CC2)[C@H]1O5 [Naltrexone HCl] | 1.26
Cc1cccc(Cc2c[nH]cn2)c1C [Detomidine HCl] | 1.46
CNCC(O)c1ccc(O)cc1 (stereo not given) [Synephrine HCl] | 0.581
Clc1ccc(C(OCCN2CCCCC2)c2ccccc2)cc1 (stereo not given) [Cloperastine hydrochloride] | 0.838
COc1cc(OC)c(OC)cc1C=O [Asaraldehyde] | 1.25
Oc1cccc2cccnc12 [8-Hydroxyquinoline] | 4.55
Cc1cc(C(C#N)c2ccc(Cl)cc2)c(Cl)cc1NC(=O)c1cc(I)cc(I)c1O (stereo not given) [Closantel] | 1.21
O=P(O)(NCCCl)NCCCl [Palifosfamide] | 1.23
C[C@]12CCC(=O)C[C@@H]1CC[C@@H]1[C@@H]2CC[C@]2(C)[C@@H](O)CC[C@@H]12 [Dihydrotestosterone(DHT)] | 1.54
O=c1ccc2ccc3occc3c2o1 [Isopsoralen] | 1.25
CC(C)[N+](C)(CCC(C(N)=O)(c1ccccc1)c1ccccc1)C(C)C [Isopropamide Iodide] | 1.26
CCCCCc1cc(O)cc(O)c1 [Olivetol] | 1.12
NCC(O)c1ccc(O)cc1 (stereo not given) [(+.-)-Octopamine HCl] | 1.71
C[C@H]1CC(=O)C[C@@H]2CC[C@H]3[C@@H]4CC[C@H](O)[C@@]4(C)CC[C@@H]3[C@]21C [Mesterolone] | 1.38
